# Assay outcomes (PubChem)
# Myeloid diff MLP – promotes myeloid progenitor differentiation; hit rate 1% among 360,000; ER-HoxA9 myeloid progenitors, lysozyme-GFP differentiation, flow cytometry; calls only at 10 µM;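 active = normalized GFP-positive differentiation at or above the plate's own cutoff, the solvent-only control mean plus 3 SD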;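 note: cells exposed to compound for four days before flow analysis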
# iPSC survival up – enhancers of human iPSC single-cell survival | survival enhancement, % at 20 µM | AID 602274 | hit rate 0.044% among 360,000 | hiPSC single-cell survival, ATPlite luminescence; 100% = ROCK inhibitor wells, 0% = DMSO; in the data active = survival enhancement above about 18%;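 note: cells exposed to compounds for 16 hours before the ATP read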
# MIN6 prolif – induces beta-cell replication in MIN6 cells; MIN6 cells proliferation, ATPlite luminescence, 48 h; cells starved in 0.2% serum; 100% = growth in 10% serum; proliferation, % at 10 µM; hit rate 0.29% among 330,000;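 active = compounds whose signal lies at least 3.5 SD above the mean of all wells on their plate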;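 note: 0% = DMSO-treated cells in low-serum medium and 100% = 10% serum control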
# Cardio protect – myocardial damage modulation in H9c2 cells | H9c2 cardiomyocytes, H2O2 injury protection, ATPLite, 2 h | protection from H2O2 cell death, % at 20 µM | hit rate 0.63% among 360,000 | AID 588492;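 active = compounds giving at least 50% protection of heart cells from peroxide-induced death in the single-dose screen, raw or plate-pattern-corrected value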;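 note: 0% = DMSO wells with peroxide and 100% = DMSO wells without peroxide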
# ABCB6 inh 2 – blocks the human ABCB6 transporter; K562-ABCB6 porphyrin accumulation, flow cytometry, 1 h; active compounds read low; Q9NP58; hit rate 0.19% among 360,000; fluorescence ratio to DMSO, % at 10 µM;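 active = fluorescence ratio to DMSO below 75%, the collection mean minus 3 SD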;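 note: signal is porphyrin accumulated inside mitochondria; 100% equals median channel fluorescence of DMSO control wells; lower ratio means ABCB6 inhibition with less porphyrin fluorescence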
# Target sequence (Q9NP58 whole entry, looked up): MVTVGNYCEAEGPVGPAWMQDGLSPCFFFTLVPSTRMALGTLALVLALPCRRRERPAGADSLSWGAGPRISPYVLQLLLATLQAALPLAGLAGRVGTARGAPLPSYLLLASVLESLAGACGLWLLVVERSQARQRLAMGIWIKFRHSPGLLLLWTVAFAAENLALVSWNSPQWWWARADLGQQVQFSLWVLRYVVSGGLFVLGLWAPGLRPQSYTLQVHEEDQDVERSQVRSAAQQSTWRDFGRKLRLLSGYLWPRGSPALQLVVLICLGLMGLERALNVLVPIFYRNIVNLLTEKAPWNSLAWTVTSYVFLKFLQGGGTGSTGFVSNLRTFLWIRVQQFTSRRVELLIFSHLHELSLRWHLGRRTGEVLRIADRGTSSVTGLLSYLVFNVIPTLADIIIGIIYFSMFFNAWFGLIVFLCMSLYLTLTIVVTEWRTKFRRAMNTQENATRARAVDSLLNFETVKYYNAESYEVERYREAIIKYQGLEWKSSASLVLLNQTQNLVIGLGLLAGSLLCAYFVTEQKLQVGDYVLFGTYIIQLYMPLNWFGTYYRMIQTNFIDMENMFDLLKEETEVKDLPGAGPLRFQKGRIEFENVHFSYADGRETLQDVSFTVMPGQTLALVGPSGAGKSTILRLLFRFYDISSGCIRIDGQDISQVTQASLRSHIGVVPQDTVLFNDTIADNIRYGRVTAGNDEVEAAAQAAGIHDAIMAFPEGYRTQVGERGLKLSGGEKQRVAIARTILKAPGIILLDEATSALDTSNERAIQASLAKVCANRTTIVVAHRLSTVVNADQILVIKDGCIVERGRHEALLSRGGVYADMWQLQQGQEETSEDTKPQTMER
# Active calls of the source: *; i = inactive; u = inconclusive; x = not tested or not shown; + = active, no number; ! = not active in a repeat. An excerpt weighted towards active compounds, which were near 2.2% of everything screened.
SMILES,Myeloid diff MLP,iPSC survival up,MIN6 prolif,Cardio protect,ABCB6 inh 2
Cc1cc(C(=O)COc2ccccc2C(N)=O)c(C)n1C,i,0,-2,52*,96
Cc1ccc2occ(/C=N/NC(N)=S)c(=O)c2c1,i,-2,-1,-4,100
CC1(C)Cc2ccccc2C2=NNC(=O)C2=N1,+,-2,-4,-29,98
O=C(COC(=O)Cc1n[nH]c(=O)c2ccccc12)Nc1ncc(Cl)cc1Cl,i,0,2,67*,101
CN(C)CCCN(C(=O)c1cccs1)c1nc(-c2ccccc2)cs1,+,-2,-4,2,100
CCOC(=O)c1cc2c(=O)n3ccccc3nc2n(C)c1=NC(=O)c1c(-c2c(F)cccc2Cl)noc1C,i,1,1,6,99
Cc1ccccc1CSc1nnc(-c2ccco2)n1Cc1ccco1,+,0,-1,6,96
CCC(=O)Nc1ccc(-c2nnc(SCc3ccc(C(=O)Nc4nccs4)cc3)n2CC)cc1,i,-2,-1,19,98
CC1(C)Cc2nc3sc4c(SCC(=O)NCc5ccccc5)ncnc4c3cc2CO1,+,-2,-4,-5,97
CCn1nc(NS(=O)(=O)c2ccc([N+](=O)[O-])cc2)c2cc3ccc(C)cc3nc21,i,0,-5,-5,99
CCC1(C)Cc2c(sc3nc(NN)n(C)c(=O)c23)CO1 (centres undefined),i,2,-3,51*,101
CC[C@]12c3[nH]c4cc(-c5ccco5)ccc4c3CCN1C(=O)[C@@H](CC(=O)NCCCn1ccnc1)C[C@@H]2C(=O)N1CCN(C(=O)C2CC2)CC1,+,-1,x,-9,99
CNC(=O)/C(C#N)=C/c1c(N2CCCCCC2)nc2ccccn2c1=O,+,0,-4,-1,222
COc1ccc(C(=S)N2CCOCC2)cc1OC(=O)c1cc(OC)c(OC)c(OC)c1,+,0,0,-1,92
CCn1cc(/C=C(\NC(=O)c2ccccc2OC)C(=O)NCCCN2CCOCC2)c2ccccc21,i,0,2,5,98
CCOC(=O)c1ccccc1NC(=O)c1nc2nccc(C)n2n1,i,12,-1,7,122
C=CCN1c2ccc(Br)cc2C(=O)CS1(=O)=O,i,2,-7,9,94
COc1ccccc1Nc1nc(Cl)c(C=O)s1,+,1,-4,-1,238
Nc1c(C(=O)N/N=C/c2cccnc2)oc2nc(-c3ccccc3)cc(-c3ccco3)c12,i,0,0,68*,99
CS(=O)(=O)NN1C(=O)c2ccccc2NC1c1ccccc1O (centres undefined),i,-1,2,7,98
Cc1ccc(-c2cc(C(=O)OCC(=O)N(C)C3CCS(=O)(=O)C3)c3ccccc3n2)c(C)c1 (centres undefined),i,-1,0,7,97
CCOC(=O)[C@]12CCC=C1N(Cc1ccc3c(c1)OCO3)C(=O)[C@H](CC(=O)N1CCCC1)C2,i,0,x,x,97
CCOC(=O)C1CCN(c2cc3c(cc2NC(=O)c2ccc(F)cc2)n(C)c(=O)n3C)CC1,i,0,-1,81*,97
O=C(Cc1n[nH]c(=O)c2ccccc12)OCC(=O)c1ccccc1,i,0,-4,61*,82
Cc1ccc(Cn2c(NCCc3ccccc3)nc3c2c(=O)n(C)c(=O)n3C)cc1,+,-2,-3,5,94
SMILES,Myeloid diff MLP,iPSC survival up,MIN6 prolif,Cardio protect,ABCB6 inh 2
COC(=O)/C=c1/s/c(=C(/C#N)C(=O)N2CCCCC2)n(-c2ccccc2)c1=O,i,1,0,13,104
CCc1nnc(NC(=O)CSc2nnc(COc3ccc(C)cc3)n2-c2ccccc2)s1,i,-1,-1,-3,99
CCCN1Cc2cccc(C(=O)Nc3ccc4c(c3)OCCO4)c2C1=O,i,-1,3,7,105
COCC(C)n1c(SCC(=O)NNC(=O)c2ccccc2)nc2ccccc2c1=O (centres undefined),i,3,2,6,99
CC1(C)S[C@@H]2[C@H](NC(=O)[C@H](N)c3ccccc3)C(=O)N2[C@H]1C(=O)O,+!,0,-1,9,106
N#C/C(=C(/O)CCl)c1nc2c(s1)CCc1ccccc1-2,+,0,0,-1,180
O=C(O)CCCN1C(=O)/C(=C/c2ccc(-c3nc4ccccc4s3)o2)SC1=S,x,2,-2,-28,63*
CN(C)CC(C(=O)c1ccccc1)c1ccccc1 (centres undefined),u,-6,-3,-32,96
Cc1ccc(CNC(=O)c2cccnc2)cc1,i,0,0,7,96
CCOc1ccc(NS(=O)(=O)c2ccc3c(c2)CCN3C(C)=O)cc1,+,1,2,-13,94
Cc1nn(Cc2ccc(C(=O)N3CCN(C(=O)c4ccco4)CC3)o2)c(C)c1[N+](=O)[O-],i,0,1,54*,97
Cc1ccc(/C=C\c2nccc3c2[nH]c2ccccc23)cc1,+,0,-6,-22,99
CCOc1cccc(/C=N/NC(=O)c2ccc3c(c2)OCCO3)c1O,i,0,-6,6,103
COc1cc(NC(=O)CCc2nnc3ccc(N4CCCCC4)nn23)cc(OC)c1OC,+,0,-2,-4,98
COc1cccc(OCc2cc(C(=O)NC3CCOCC3)no2)c1,+,0,1,6,94
Cc1cc(C)cc(C(=O)NC(=S)Nc2ccc(Cc3ccncc3)cc2)c1,i,-2,-3,-8,98
O=C(NNC(=O)c1cccc(Cl)c1)NNC(=O)c1cccc(Cl)c1,i,-1,3,0,98
CCCCc1cc(=O)oc2cc(OCc3cc(OC)c(OC)c(OC)c3)c(Cl)cc12,i,23*,0,-32,103
Nc1nnc(SCC(=O)c2ccccc2)s1,i,3,1,27,99
CCn1nc(NC(=O)c2cccnc2)c2cc3ccccc3nc21,i,0,4,27,95
N/C(=N/OCc1cccc([N+](=O)[O-])c1)c1nonc1N,i,3,1,-4,97
C/C(=N\OCC(=O)N/N=C/c1ccccc1O)c1cccs1,i,3,-5,46,90
NC(=O)c1ccccc1Nc1nc2nc3ccccc3c(=O)n2cc1Br,x,x,3,x,x
CC(C)OCCCNC(=O)CCC(=O)NNc1nc2ccccc2c2nc(-c3ccccc3)nn12,i,-1,-2,84*,98
CN1C(=O)C(C)(C)c2cc(S(=O)(=O)N3CCN(c4cccc(Cl)c4)CC3)ccc21,+,0,-5,-12,102
Cc1nc(Cc2nnc(SCC(=O)N3CCN(c4ccc(O)cc4)CC3)o2)cs1,+,0,-5,0,97
CCOc1nc(-c2ccccc2)ccc1-c1noc(-c2cccnc2)n1,i,0,-1,-6,98
